98 molecules from PubChem BioAssay AID1209 (Sanford-Burnham Center for Chemical Genomics, 2008) can be followed below.

The inhibition is the change of the read-out against control, counted positive when it falls.

The campaign covered roughly 190,000 compounds. About 810 (0.43%) were called active. The sample as a whole holds a higher share of actives than the screen did. Unmarked numbers belong to inactive results. Rule as the data show it: active = inhibition above about 50%; inactive = the rest.

Mannose-6-phosphate isomerase (Homo sapiens), sequence (P34949 whole entry, looked up): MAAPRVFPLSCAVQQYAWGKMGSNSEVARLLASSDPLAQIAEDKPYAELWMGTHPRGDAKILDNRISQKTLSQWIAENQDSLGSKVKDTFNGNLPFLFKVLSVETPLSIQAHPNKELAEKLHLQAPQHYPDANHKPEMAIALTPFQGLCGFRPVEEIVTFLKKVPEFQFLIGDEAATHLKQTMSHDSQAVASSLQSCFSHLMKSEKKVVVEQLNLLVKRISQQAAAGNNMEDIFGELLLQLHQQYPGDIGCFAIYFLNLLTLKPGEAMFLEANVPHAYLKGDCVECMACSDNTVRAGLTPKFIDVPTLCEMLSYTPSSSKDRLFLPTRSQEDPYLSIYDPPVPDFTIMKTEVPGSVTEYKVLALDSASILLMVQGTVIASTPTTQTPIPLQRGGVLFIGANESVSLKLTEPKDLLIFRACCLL

The assay concerns the target Mannose-6-phosphate isomerase (Homo sapiens) (UniProt P34949). Put plainly: inhibitors of human PMI, primary screen, biochemical, fluorescence intensity, coupled assay (AID 1209).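 Also: plate controls were DMSO vehicle for no effect and wells lacking substrate for full effect.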 As to conditions: purified PMI enzyme, at 20 µM, hits give high values.
On to `Cc1ccc(C2CC(c3ccccc3)=NN2C(=S)Nc2ccccc2)o1` (stereo not drawn), for which the inhibition is 53% (active).
On to `O=C(Nc1ccccc1N1CCOCC1)c1cc(-c2ccncc2)nc2ccccc12`, for which the inhibition is 4.3%.
Take `Cc1ccccc1NS(=O)(=O)c1ccc(C(=O)OCC(=O)NCC(C)C)cc1`: the inhibition is -11.1%.
Next, `Cc1ccc(O)c(C=Nc2ccc3[nH]ncc3c2)c1`: 51.9% (active); `CCOC(=O)c1sc(N(C)C(C)=O)nc1C`: -2.3%.
As to `CSc1ccc(/C=N/n2c(Cc3ccc(Br)cc3)n[nH]c2=S)cc1`, the inhibition is 14.5%.
For the molecule `Cc1occc1C(=O)Nc1nnc(-c2cccs2)s1`, the inhibition is 6.2%.
Next, `O=C(CSc1nccc(-c2ccc(Br)cc2)n1)NCCc1ccccc1`: 0.8%; `Cc1csc(SCC(=O)NC(=O)NC2CCCC2)n1`: 5.2%; `Brc1ccc(-c2nnc3sc(CN4CCC5(CC4)OCCO5)cn23)cc1`: 7.3%.
Next, `Cc1ccc(S(=O)(=O)N(C)C)cc1NC(=S)Nc1ccc2cn[nH]c2c1`: 55.4% (active); `CCCCNC(=S)NNC(=O)c1csc(C)c1CC`: -8.1%.
Turning to `COc1cc(C(=S)NCc2ccccc2)cc(Br)c1O`, the inhibition was 68.6% (active).
Next, `CCN(CC)c1ccc(NC(=O)c2ccccc2)cc1S(=O)(=O)Nc1ccccc1OC`: 30.8%; `O=C(C(=O)N1CCN(c2ccc(F)cc2)CC1)N1CCCCC1`: 9.4%; `CCN(CC)CCCOC(=O)C1(c2ccccc2)CCCC1`: -3.2%.
Next, `Cc1cccc(CSc2nc3c(c(-c4cccs4)c2C#N)CN(C)CC3)c1`: 69.6% (active); `C=CCn1sc(N)c(C(=O)OCC)c1=S`: -8%.
Next, `Cc1ccc(-n2c(=O)[nH]c3ncccc3c2=O)cc1`: 12.9%.
In the case of `NS(=O)(=O)c1ccc(CCNC(=O)C2CCC(CNS(=O)(=O)c3ccc(Br)s3)CC2)cc1` (stereo not drawn), the inhibition is 4.5%.
Next, `CC(=O)c1c(C)oc2c1C(=O)c1ccccc1C2=O`: 0.2%.
Next, `CCN1C(=O)N(C)C2(c3ccccc3)N(C)C(=O)N(C)C12c1ccccc1` (stereo not drawn): 13.6%; `COC(=O)C1=C(C(=O)OC)SC(=C2C(=S)C(C)(C)N(C(=O)C(C)C)c3ccccc32)S1`: 68% (active); `CCOC(=O)C1(CCOC)CCN(Cc2ccccc2-c2ccco2)CC1`: 3.5%.
Next, `O=C1CNC(=O)c2c(nc3n2CCC3)N1`: -20.3%; `CCOC(=O)NC1(NCC(C)C)Oc2ccccc2O1`: 42.4%; `O=C(CSC1=Nc2ccccc2C2CC=NN12)Nc1ccc(F)cc1Cl` (stereo not drawn): 12.3%.
Take `O=C(Nc1nnc(COc2ccc(Cl)cc2)s1)c1ccco1`: the inhibition is 62.4% (active).
As to `Oc1c(CN2CCCCC2)cc(COCc2ccccc2)c2cccnc12`, the inhibition is 46.6%.
Next, `Cc1cc(C(=O)O)c(S(C)(=O)=O)s1`: -0.9%; `COCCn1cc(C(=O)c2cc(Br)ccc2O)cc(C#N)c1=O`: -5.8%.
Next, `Cc1nc([N+](=O)[O-])nn1C12CC3CC(CC(Br)(C3)C1)C2`: 75% (active); `CCn1nc(CC(=O)Nc2nnc(CC(=O)N3CCCCC3)s2)c2ccccc2c1=O`: 4.6%; `COCCN=c1scc(-c2cccs2)n1/N=C(\C)c1ccco1`: -16.8%.
`COc1ccc(CN2C(=O)c3ccccc3C2C(=O)NCCc2ccccc2)c(OC)c1` (stereo not drawn): the inhibition was 17.9%.
Consider `O=C(CSc1nc2cc(S(=O)(=O)N3CCOCC3)ccc2o1)Nc1c(F)cccc1F`, for which the inhibition is 31.9%.
Next, `Cc1onc(-c2ccccc2Cl)c1C(=O)NC(=S)NCCc1ccccc1`: 11.7%.
Next, `COCCN(CCOC)S(=O)(=O)c1ccc(C(=O)Nc2sc3c(c2C(N)=O)CCCCC3)cc1`: 3.2%; `O=C(CCNc1ccccc1)c1cccc([N+](=O)[O-])c1`: 56.8% (active).
Next, `Cc1ccc(-n2c(N)c(C(=O)N3CCCCC3)sc2=S)cc1`: 22.6%.
For `O=C(CSc1nnc(-c2c[nH]c3ccccc23)o1)c1ccc(-c2ccccc2)cc1`, the inhibition is 9%.
Regarding `CCOC(=O)c1c(N)sc2c1CCCC2`, the inhibition was 5.6%.
Regarding `S=C1NC2(CCCC2)Nc2ccccc21`, the inhibition was -71.4%.
Regarding `Cc1nc2ccc(NC(=O)c3cc(S(=O)(=O)N4CCOCC4)ccc3C)cc2s1`, the inhibition is 9.8%.
Next, `COc1ccc(-n2c(CN3CCC(C)CC3)nc3ccc([N+](=O)[O-])cc3c2=O)c(OC)c1`: 2.1%.
Next, `COc1ccc(S(=O)(=O)N2CC(O)CC2C(=O)OCC(=O)Nc2ccc(Cl)cn2)cc1` (stereo not drawn): 13.3%.
Next, `COc1ccc(C(C)=O)c(OC(=O)c2ccc(OC)c(OC)c2)c1`: 17.5%.
On to `CN1CCC(N(C)C(=O)/C=C/c2cn(-c3ccccc3)nc2-c2cccs2)CC1`, for which the inhibition is -5.9%.
With `COc1ccc(-c2nc(N)ncc2-c2csc(C)n2)c(O)c1OC`, the inhibition was 6.8%.
Next, `FC(F)(F)c1cccc(OCCOCCn2cncn2)c1`: 3.9%; `O=C(CC1C(=O)NC2CCCCC2N1C(=O)c1ccc(F)cc1)Nc1ccccc1` (stereo not drawn): 0.9%.
Next, `CCCC(=O)Nc1cc(OC)c(OC)cc1C(=O)O`: 6.8%; `CCC1=[N+](C)c2cccc3cccc(c23)N1C`: 51% (active).
Next, `C=CCn1c(N)c(C(=O)NCC2CCCO2)sc1=S` (stereo not drawn): -2.2%.
In the case of `Cc1ccc(NC(=O)C2=C(O)c3sccc3N(C)S2(=O)=O)cc1`, the inhibition is 1.9%.
Next, `CCOC(=O)c1c(N)sc(C(=O)N(C)C)c1C`: -5%; `CC(=O)N1CCc2cc(S(=O)(=O)CCC(=O)N3CCc4ccccc4C3)ccc21`: -7.9%.
As for `CCOC(=O)c1nn(-c2ccc(C)cc2)c(=O)c2c(N)scc12`, the inhibition was 39.4%.
Next, `CC(C)Cc1nnc(NC(=O)CS(=O)(=O)Cc2ccccc2)s1`: -0.2%; `COc1ccc(OC)c(NS(=O)(=O)c2ccc(NC(=O)c3ccc(NS(C)(=O)=O)cc3)cc2)c1`: 1.4%; `COC1=C(N)C(=O)c2nc(-c3nc(C(=O)O)c(C)c(-c4ccc(OC)c(OC)c4O)c3N)ccc2C1=O`: 56% (active).
Next, `CCCNC(=O)COC(=O)c1ccccc1OCC(=O)Nc1ccc(Br)cc1`: -10.2%.
Next, `CC(C(=O)Nc1nc2ccccc2s1)n1cc([N+](=O)[O-])cn1` (stereo not drawn): 11.5%.
On to `O=C(C1CCCN(S(=O)(=O)c2cnc[nH]2)C1)N(CCc1ccccc1)Cc1ccccc1` (stereo not drawn), for which the inhibition is 9.1%.
Next, `CCc1c(O)cc2n(c1=O)-c1ccc(Cl)cc1C2(C)C`: 2.7%; `O=C(CSC1CC(=O)N(c2ccc(C(=O)O)cc2)C1=O)Nc1ccc(Cl)cc1` (stereo not drawn): -7.6%.
Next, `CCOc1cc(C2C(C(=O)O)c3cc(OCC)c(OCC)cc3C(=O)N2C)ccc1O` (stereo not drawn): 6%.
Next, `COc1ccc(CNc2cc(NCCCO)c([N+](=O)[O-])c3nonc23)cc1`: 52.3% (active).
In the case of `CCOC(=O)c1ccc(CC(=O)c2ccc(O)c(O)c2O)o1`, the inhibition was 75% (active).
Consider `O=C(O)C1OC(Oc2c(-c3ccc(O)c(O)c3)oc3cc(O)cc(O)c3c2=O)C(O)C(O)C1O` (stereo not drawn), for which the inhibition is 23.4%.
Next, `COC(=O)c1ccc(C2C(Oc3ccccc3)C(=O)N2CCc2ccc(OC)c(OC)c2)cc1` (stereo not drawn): -2.9%; `COc1cccc(NC(=S)NNC(=O)CCn2cc([N+](=O)[O-])cn2)c1`: 9.6%.
Next, `O=C(CNC(=O)c1cccs1)NCC(=O)OCc1cccc(Cl)c1`: 4.5%.
Next, `COc1ccc(C(=O)CNc2ccccc2CO)cc1`: -10.5%; `Cc1ccccc1NC(=S)Nc1cccc2cnccc12`: 60.5% (active).
In the case of `O=C(NCc1ccccc1)c1sc(=S)n2c1[nH]c(=O)c1ccccc12`, the inhibition is 4.9%.
Next, `Cc1ccc(NC(=O)/C(=C/c2cccc([N+](=O)[O-])c2)NC(=O)C2CCCCC2)cc1`: 14%; `COc1ccc(S(=O)(=O)n2nc(OC(C)=O)cc2N)cc1`: -1.2%.
Consider `O=C(NCc1ccccc1)c1cccc(OCC(=O)N2CCN(C(=O)c3ccco3)CC2)c1`, for which the inhibition is 2%.
Next, `O=C(/C=C/c1ccc(Br)cc1)NC(=S)NNC(=O)c1ccco1`: -1.2%; `Cc1ccc(S(=O)(=O)NCC(=O)N(CC(=O)NC(C)(C)C)Cc2cccs2)cc1`: -16%.
In the case of `O=C(Cn1cc2c(n1)CCCC2)NCC1CCCO1` (stereo not drawn), the inhibition is 3.4%.
Next, `O=C(COC(=O)c1cccnc1Cl)NCC1CCCO1` (stereo not drawn): -1.2%; `Cc1ccccc1NC(=O)C(NS(=O)(=O)c1ccc2c(c1)c(=O)n(C)c(=O)n2C)c1ccccc1` (stereo not drawn): -1.4%.
Next, `CCCCc1nc(Cl)c(C#N)c2c1CSC(C)(C)C2`: 13.1%; `COc1ccc(Nc2nc3[nH]c(=O)cc(O)c3s2)cc1`: 50.2% (active).
Next, `CN1CCN(C(=O)c2cnn3c(C(F)F)cc(C4CC4)nc23)CC1`: 9.1%; `CCc1ccc(NC(=S)Nc2cccc3cnccc23)cc1`: 40.2%.
For `CNC(=O)NCC12CC3CC(CC(C3)C1)C2`, the inhibition was 0%.
For `Nc1c(C(=O)N2CCCC2)sc2nc3c(cc12)CCCCCC3`, the inhibition is 95% (active).
Next, `CCC(Oc1ccc2c(c1)C(=O)CC(C)(C)O2)C(=O)NCCN1CCCCCC1` (stereo not drawn): 20%; `COc1ccccc1C1C(C(C)=O)=C(O)C(=O)N1CCc1ccccc1` (stereo not drawn): 4.1%; `O=[N+]([O-])c1cc2c(c(CSc3nnnn3-c3ccc(O)cc3)c1)OCOC2`: 26.2%.
Next, `COc1ccccc1-c1nn2c(C3COc4ccccc4O3)nnc2s1` (stereo not drawn): 57.6% (active).
Next, `O=C(CSc1ccc2c(c1)OCCO2)Nc1cccc(S(=O)(=O)N2CCCCC2)c1`: 12.6%; `Cc1cccc(C=Nc2ccc3c4c(cccc24)CC3)c1O`: 44.8%; `NS(=O)(=O)c1ccc(CCNC(=O)CSc2ncnc3ccccc23)cc1`: 7.5%.
As for `CCc1cc2c(C)cc(C)cc2nc1SCC(=O)Nc1cc(C)on1`, the inhibition was 2.3%.
